± gives the standard deviation of the averaged measurements. The full ranking holds about 25,000 sequences; the median of “ln(normalized median fluorescence intensity)” is about 8.9, and the highest 2% start at about 10. The sample as a whole holds a higher share of the highest values than the screen did.

The subject of the assay is PfAP2-LT AP2 domain (GST-tagged). The assay can be described thus: gcPBM binding intensity (ln(normalized median fluorescence intensity)); higher = stronger DNA binding. A digest of the protocol: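 DNA-binding domains from P. falciparum, fused to GST and produced in E. coli, were put on an Agilent 4 × 180k double-stranded probe array for 1 h in 1× PBS holding 1% milk, 0.2 mg/ml BSA, 0.5% salmon testes DNA and 0.03% Triton X-100. Probes were primer-extended, 36 bp long and drawn from intergenic genomic regions, with negative controls included. After Alexa488 anti-GST antibody detection and a 488 nm scan, binding intensity was set as the highest Masliner-normalised natural-log median intensity across replicate spots of either probe orientation.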
Regarding “TACATACACAGACACACACACATATATATATATATA [CACACA_site3557]”, the “gcPBM binding intensity (ln)” value worked out at 10.1 ± 0.19.
Take “ATGTACCTATTTCATACACACACACCCACAAACAAA [CACACA_site8232]”: the “gcPBM binding intensity (ln)” value amounted to 9.66 ± 0.16.
For “AAAAATAAAAAAAACACACATACCTTATTTTTGTTC [CACACA_site2634]”, the “gcPBM binding intensity (ln)” value turned out to be 8.98 ± 0.42.
On to “TAATAAAATATGTACACACATACACCCATATATATA [CACACA_site1220]”, for which the “gcPBM binding intensity (ln)” value turned out to be 9.21 ± 0.35.
For “CGCATACACAGACACACACACACATATAAATATGTA [CACACA_site6444]”, the “gcPBM binding intensity (ln)” value turned out to be 9.98 ± 0.47.
With “AGTCTTTTACATTGCACACACATTTCTTTCCTTTTG [CACACA_site2988]”, the “gcPBM binding intensity (ln)” value was found to be 9.61 ± 0.36.
Regarding “ATGTTACACCGACACACACACATAAAAAAACAAAAA [CACACA_site5750]”, the “gcPBM binding intensity (ln)” value came out at 9.61 ± 0.42.
Take “ATAGCTTTTATTTAAAGTACAAAAAGGATGTTGAAA [XGTACX_site3810]”: the “gcPBM binding intensity (ln)” value was 8.46 ± 0.44.
For “TTTTTAGAAAAGGTTATAAAAAATTAATTGAAAAAA [GTGCAC_negctrl_site289]”, the “gcPBM binding intensity (ln)” value was determined as 8.05 ± 0.47.
With “AGCAGACACCAACACACACACATATATATATATATA [CACACA_site337]” the figure was 10.4 ± 0.13; with “AAAAAACAGACATACACACACACACCCATATATATA [CACACA_site3392]”, 10.4 ± 0.21.
Take “ATAAATACAGATAACACACACATATATATATATATA [CACACA_site5431]”: the “gcPBM binding intensity (ln)” value worked out at 10.225 ± 0.0071.
Regarding “AAATGCGCCATGTGTACACATATATATATATATATA [CACACA_site4649]”, the “gcPBM binding intensity (ln)” value amounted to 10.1 ± 0.18.
For “AATATAAGGATATATACACACATAAATACATACATA [CACACA_site7859]”, the “gcPBM binding intensity (ln)” value was determined as 9.25 ± 0.45.
“ATATCTATGTTTATCTCGAATAACTTAAAAAATTAT [CACACA_negctrl_site1131]”: the “gcPBM binding intensity (ln)” value stood at 8.45 ± 0.45.
In the case of “CATATAAATAAACACACACACACATATATATATATA [CACACA_site5309]”, the “gcPBM binding intensity (ln)” value came out at 10.06 ± 0.064.
For “CAGTGCCAAATTAGCACACACATATATACATGAATT [CACACA_site2814]”, the “gcPBM binding intensity (ln)” value is 9.3 ± 0.38.
On to “TATATAAATGGACACACACACACCTTATAATTATTA [CACACA_site6093]”, for which the “gcPBM binding intensity (ln)” value amounted to 10 ± 0.38.
For “ATAATCCTTAAACACACACACACACTAATAAATAAA [CACACA_site8052]”, the “gcPBM binding intensity (ln)” value was determined as 10.1 ± 0.25.
As for “TATTAATTTTTATACGCATGTGTATAGTAATATATA [TGCATGCA_site1010]”, the “gcPBM binding intensity (ln)” value stood at 8.66 ± 0.37.
For the sequence “TTAACAAATAAACACACACACACACCCAAAAAAAAA [CACACA_site8068]”, the “gcPBM binding intensity (ln)” value came to 10.3 ± 0.2.
With “TCATAGTAGAAACACACACACACACCCATATATATA [CACACA_site1737]” the figure was 10.1 ± 0.23; with “AACACACACATATATATATATATATATATATATATA [GTGCAC_negctrl_site573]”, 10.5 ± 0.13.
With “AAAAAAAAAAGAAACACACACATATATATATATAAT [CACACA_site5052]”, the “gcPBM binding intensity (ln)” value came out at 9.44 ± 0.35.
“AAAAAAAAAAAAAAGAGTACATTTATTTATATATCT [XGTACX_site2381]”: the “gcPBM binding intensity (ln)” value was determined as 8.46 ± 0.33.
With “ATTGTATAAAAATGTACATGCAATAAATTTAGTTCT [TGCATGCA_site675]”, the “gcPBM binding intensity (ln)” value was found to be 8.77 ± 0.42.
For “TACACATACAGACATACACACATACCCATATACTCA [CACACA_site5037]”, the “gcPBM binding intensity (ln)” value was 9.6 ± 0.41.
In the case of “ATTTTTTTTTTTTTTTTTCATTTTTTTTTTTTTTTT [CACACA_negctrl_site1204]”, the “gcPBM binding intensity (ln)” value was 8.62 ± 0.54.
Regarding “ATGAAAAAAAAAAAAAAAAAAAAAAAAAAAAAAATA [CACACA_negctrl_site1083]”, the “gcPBM binding intensity (ln)” value worked out at 8.37 ± 0.55.
For “TTAATAACAAAATAAACACACATATATAAATCCACA [CACACA_site1590]”, the “gcPBM binding intensity (ln)” value turned out to be 9.09 ± 0.38.
On to “AATATAATGTAATATACACACATATATTTCTCTTTT [CACACA_site5451]”, for which the “gcPBM binding intensity (ln)” value came to 8.95 ± 0.45.
With “ACAGTTTGTCTGAGTAGTACATAAATACTTGAAAGG [XGTACX_site7792]”, the “gcPBM binding intensity (ln)” value was determined as 8.79 ± 0.45.
For the sequence “AAATAAAAAAAATAAAAGCAATCATAATAAAAATCT [CACACA_negctrl_site161]”, the “gcPBM binding intensity (ln)” value came out at 8.79 ± 0.46.
As for GTGGTTGTAATGGTGGTGCATATTGTATATTATGTT, the “gcPBM binding intensity (ln)” value was 9.515 ± 0.078.
With “TCTTTGAATTTTTTAACACACACATGGGTGGATATA [CACACA_site8474]”, the “gcPBM binding intensity (ln)” value was found to be 9.04 ± 0.38.
For the sequence “TAGATACATACACGCACACACATATATATATATATA [CACACA_site12]”, the “gcPBM binding intensity (ln)” value was determined as 10.11 ± 0.035.
For “GGCATACACGAACACACACACACACGCACATATATA [CACACA_site6426]”, the “gcPBM binding intensity (ln)” value was 10.5 ± 0.36.
Take “ATAAAATCTTAATCAACAAACAAACAAAAAAAAAAT [CACACA_negctrl_site1161]”: the “gcPBM binding intensity (ln)” value was 8.77 ± 0.48.
Take “AATGGGTAAACATACACACACACATCTATATTTATA [CACACA_site7025]”: the “gcPBM binding intensity (ln)” value was determined as 9.78 ± 0.4.
As for “CACACTAAAAGACACACACACACACGCATATAAATA [CACACA_site7874]”, the “gcPBM binding intensity (ln)” value stood at 10.3 ± 0.4.
With “ATATAAAGAAAAGGAACACACAAATATATATATATA [CACACA_site463]”, the “gcPBM binding intensity (ln)” value worked out at 9.56 ± 0.25.
The result for “AAAAAAAAAACACGCGCACACACACCCACCCACCCA [CACACA_site8689]” reads 10.365 ± 0.0071.
The result for “AATACATACAGACACACACACACATATAAATAAATA [CACACA_site7642]” reads 10.1 ± 0.38; that for “CTGAGGAAGCTAATTACACACATGCATATTTTTTTT [CACACA_site2177]”, 9.08 ± 0.28; that for “ATAATGAAAAGGAACATACACACCCCATATAAATAT [CACACA_site3442]”, 9.61 ± 0.12.

The values above are taken from the supplement of paper PMC11417369.
